According to ChEMBL document CHEMBL3433997, “St. Jude Leishmania screening dataset” (2016):

Tests used:
Format in all cases: functional
[1] = molecular target: Solute carrier family 2, facilitated glucose transporter member 1 (Homo sapiens) (UniProt P11166); test: ST_JUDE_LEISH: Cytotoxicity at 2uM final concentration against transgenic Leishmania Mexicana promastigotes LmGLUT1 that are glucose transport deficient and complemented with the human glucose transporter GLUT1. Activity is measured by DNA content using SYBR green in vitro
[2] = molecular target: Hexose transporter 1 (Plasmodium falciparum) (UniProt O97467); test: ST_JUDE_LEISH: Cytotoxicity at 2uM final concentration against transgenic Leishmania Mexicana promastigotes LmPfHT that are glucose transport deficient and complemented with the Plasmodium falciparum hexose transporter. Activity is measured by DNA content using SYBR green in vitro
[3] = molecular target: Glucose transporter (Leishmania mexicana) (UniProt O61059); test: ST_JUDE_LEISH: Cytotoxicity at 2uM final concentration against transgenic Leishmania Mexicana promastigotes LmGT2 that are glucose transport deficient and complemented with the L. Mexicana glucose transporter 2. Activity is measured by DNA content using SYBR green in vitro

Chain of Solute carrier family 2, facilitated glucose transporter member 1 (Homo sapiens) (P11166 whole entry): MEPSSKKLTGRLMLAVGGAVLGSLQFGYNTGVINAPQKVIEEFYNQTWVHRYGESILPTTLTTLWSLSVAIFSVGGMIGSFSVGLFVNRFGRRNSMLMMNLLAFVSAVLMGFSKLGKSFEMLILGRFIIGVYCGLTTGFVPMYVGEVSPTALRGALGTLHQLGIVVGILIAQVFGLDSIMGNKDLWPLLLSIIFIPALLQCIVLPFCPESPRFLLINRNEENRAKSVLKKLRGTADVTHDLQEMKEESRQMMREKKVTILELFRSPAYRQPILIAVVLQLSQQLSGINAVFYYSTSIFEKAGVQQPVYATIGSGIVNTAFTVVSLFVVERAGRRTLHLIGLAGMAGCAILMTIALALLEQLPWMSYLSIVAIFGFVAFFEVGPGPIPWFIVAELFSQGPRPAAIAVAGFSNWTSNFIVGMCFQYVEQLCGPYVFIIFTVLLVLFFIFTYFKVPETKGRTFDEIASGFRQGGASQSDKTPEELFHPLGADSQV

Row | Structure (SMILES) | inhibition [1] [%] | inhibition [2] [%] | inhibition [3] [%]
1 | CCOc1c(Br)cc(Cl)cc1CNCCCNc1nc2ccccc2[nH]1 | 1.77 | 1.74 | 3
2 | Cc1nc(-c2nc(NCc3ccncc3)ncc2-c2ccsc2)sc1C | -1.32 | -0.89 | 0.31
3 | Cc1nnsc1C(=O)Nc1cccc(-c2cccc(-c3nc4cc(F)ccc4[nH]3)c2)c1 | 0.66 | 0.05 | -2.12
4 | O=S(=O)(Nc1cccc(CCN2CCCCC2CCN2CCCC2)c1)c1ccc2ccccc2c1 (configuration not stated) | 0.63 | -0.31 | -3.3
